For eight molecules, growth results are on record in PubChem BioAssay (NCI).

Each structure is given as a SMILES string. This is part of a sample that, as a whole, favours compounds with a hit. Of some 83,000 tested, about 20% had one in any assay.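 For each line, cells grew in 96-well plates with the test compound present at a single concentration for 48 hours.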 A number with no mark means an inactive call. The source made the active and inactive calls. Rule for the calls: active = growth percent below 10; inactive = the rest.

Test systems include NCI-H23 lung; NCI-H226 lung; NCI-H322M lung; HOP-62 NSCLC; NCI-H460 lung; HOP-92 NSCLC; NCI-H522 lung; A549/ATCC NSCLC; 786-0 renal; COLO 205 colon; DU-145 prostate; K-562 leukemia; MALME-3M melanoma; MDA-MB-231 breast; RXF 393 renal; SF-268 CNS; SF-295 CNS; SF-539 CNS; UACC-257 melanoma; M14 melanoma.
What all share (assay): NCI-60 one-dose screen, 48 h (100 = growth as untreated, 0 = no growth, -100 = all killed)
What all share (settings): 10 µM unless noted

Consider `COC(=O)c1c(C)nc(C)c2c1C(=O)C(Br)=C(NCCN1CCOCC1)C2=O`, for which the growth in the experiment on NCI-H23 lung is 89%; with NCI-H226 lung, 107%; with NCI-H322M lung it was 96.2%; in the experiment on HOP-62 NSCLC, 133%; in the experiment on NCI-H460 lung, 88.6%; in the experiment on HOP-92 NSCLC, 118%. Also, the growth is 102% in the experiment with NCI-H522 lung; 98.6% in the experiment with A549/ATCC NSCLC; 101% with 786-0 renal; 56.5% in the experiment with COLO 205 colon; 112% with DU-145 prostate; 97.4% in the experiment with K-562 leukemia. Moreover, the growth is 37% in the experiment with MALME-3M melanoma; 112% with MDA-MB-231 breast; 106% with RXF 393 renal; 95.3% in the experiment on SF-268 CNS; 95.8% in the experiment on SF-295 CNS; 107% with SF-539 CNS. Also, in the experiment on UACC-257 melanoma, the growth was 87.5%.

For `COC(=O)[C@@H](Cc1c[nH]c2ccccc12)NC[C@@H](O)CN1C(=O)/C(=C\c2cc(OC)c(OC)c(OC)c2)c2ccccc21`, the growth in the experiment with NCI-H23 lung was 76.6%; with NCI-H226 lung, 58.5%; with NCI-H322M lung, 84.8%; in the experiment with HOP-62 NSCLC it was 64.8%; with NCI-H460 lung, 68.2%; with HOP-92 NSCLC, 68%. Besides, the growth with NCI-H522 lung was 67.4%; in the experiment on A549/ATCC NSCLC, 67.2%; in the experiment on 786-0 renal, 77.6%; in the experiment on COLO 205 colon it was 73.8%; in the experiment with DU-145 prostate, 75.1%; in the experiment with K-562 leukemia it was 36%. Besides, the growth in the experiment with MALME-3M melanoma is 84.8%; in the experiment with MDA-MB-231 breast it was 82.5%; in the experiment with RXF 393 renal, 72%; in the experiment on SF-268 CNS, 70.6%; with SF-295 CNS it was 69.4%; in the experiment on SF-539 CNS it was 93.3%. In addition, the growth in the experiment on UACC-257 melanoma was 62.2%; in the experiment on M14 melanoma it was 64.6%.

As to `COc1ccc(S(=O)(=O)N(C)c2oc(-c3ccc(Cl)cc3)nc2C#N)cc1`, the growth with NCI-H23 lung is 79.7%; with NCI-H226 lung, 94.9%; in the experiment with NCI-H322M lung, 98.2%; in the experiment on HOP-62 NSCLC it was 82.7%; with NCI-H460 lung it was 95.9%; with HOP-92 NSCLC it was 77.2%. The growth with NCI-H522 lung is 83%; in the experiment with A549/ATCC NSCLC, 87.3%; with 786-0 renal it was 98.2%; with COLO 205 colon it was 97.9%; with DU-145 prostate, 97.9%; with K-562 leukemia, 20.3%. Moreover, the growth in the experiment on MALME-3M melanoma is 68.9%; in the experiment on MDA-MB-231 breast, 87%; in the experiment on RXF 393 renal, 80.1%; in the experiment on SF-268 CNS, 82.7%; with SF-295 CNS, 91.9%; with SF-539 CNS it was 82.9%. The growth in the experiment with UACC-257 melanoma is 86.7%.

Turning to `C=CC(=O)NCc1cccc(Nc2ncc(Br)c(NCCCNC(=O)C3CCC3)n2)c1`, the growth in the experiment on NCI-H23 lung was -37% (active); in the experiment with NCI-H226 lung, -0.669% (active); in the experiment on NCI-H322M lung it was -13.1% (active); in the experiment with HOP-62 NSCLC it was -26.9% (active); in the experiment on NCI-H460 lung, -41.9% (active); with HOP-92 NSCLC, -11.5% (active). Also, the growth is -38.8% (active) with NCI-H522 lung; -9.64% (active) in the experiment on A549/ATCC NSCLC; -35.2% (active) in the experiment on 786-0 renal; -25.7% (active) in the experiment with COLO 205 colon; 9.47% (active) with DU-145 prostate; 9.33% (active) with K-562 leukemia. The growth in the experiment on MALME-3M melanoma is -23.2% (active); in the experiment on MDA-MB-231 breast, -26% (active); in the experiment with RXF 393 renal, -74.6% (active); in the experiment with SF-268 CNS, -29.4% (active); in the experiment on SF-295 CNS, 2.75% (active); in the experiment on SF-539 CNS, -68% (active). Also, in the experiment on UACC-257 melanoma, the growth was 0.107% (active).

For `C=C(C)[C@@H]1CC[C@]2(COC(=O)c3cccnc3)CC[C@]3(C)[C@H](CC[C@@H]4[C@@]5(C)CCCN(C(=O)c6cccnc6)C(C)(C)[C@@H]5CC[C@]43C)[C@@H]12`, the growth in the experiment with NCI-H23 lung is 42.6%; in the experiment on NCI-H226 lung, 42.1%; in the experiment with NCI-H322M lung, 65.6%; with HOP-62 NSCLC it was 61%; with NCI-H460 lung, 17.7%; in the experiment on HOP-92 NSCLC, 32.9%. For the same molecule, the growth was 34.3% with NCI-H522 lung; 29.3% in the experiment with A549/ATCC NSCLC; 45.1% in the experiment on 786-0 renal; 27.9% in the experiment on COLO 205 colon; 44% in the experiment with DU-145 prostate; 13.7% in the experiment with K-562 leukemia. The growth is 69.1% with MALME-3M melanoma; 52.7% in the experiment with MDA-MB-231 breast; 56.1% in the experiment on RXF 393 renal; 45.5% in the experiment on SF-268 CNS; 40.9% in the experiment on SF-295 CNS; 46.4% in the experiment with SF-539 CNS. In the experiment with UACC-257 melanoma, the growth was 19.9%.

For the molecule `C#CCOc1cc(/C=N/Nc2nc(-c3ccc(OC)cc3)cs2)ccc1O`, the growth in the experiment on NCI-H23 lung is 58.8%; with NCI-H226 lung it was 89.6%; with NCI-H322M lung, 92.4%; with HOP-62 NSCLC, 97%; in the experiment with NCI-H460 lung it was 88.4%; with HOP-92 NSCLC, 86.3%. The growth is 76.1% in the experiment with NCI-H522 lung; 74.2% in the experiment with A549/ATCC NSCLC; 92.6% with 786-0 renal; 103% in the experiment with COLO 205 colon; 95.7% with DU-145 prostate; 59.1% in the experiment with K-562 leukemia. Besides, the growth in the experiment on MALME-3M melanoma was 86.1%; with MDA-MB-231 breast, 96.5%; in the experiment with RXF 393 renal, 107%; in the experiment on SF-268 CNS it was 94.3%; with SF-295 CNS, 84.1%; in the experiment on SF-539 CNS, 93%. In addition, in the experiment on UACC-257 melanoma, the growth is 93.2%.

As for `COc1cccc(NC(=O)c2sc3nc(C)c(C(=O)c4ccccc4)cc3c2N)c1`, the growth in the experiment on NCI-H23 lung is 101%; with NCI-H226 lung it was 93.9%; in the experiment on NCI-H322M lung, 84.3%; in the experiment with HOP-62 NSCLC, 89.7%; with NCI-H460 lung it was 61.2%; in the experiment on HOP-92 NSCLC, 86.9%. Besides, the growth was 92.5% in the experiment on NCI-H522 lung; 35.1% in the experiment with A549/ATCC NSCLC; 89% in the experiment on 786-0 renal; 107% in the experiment on COLO 205 colon; 99.9% in the experiment on DU-145 prostate; 64.4% with K-562 leukemia. Further, the growth was 81.5% in the experiment with MALME-3M melanoma; 91.6% in the experiment with MDA-MB-231 breast; 85.8% in the experiment with RXF 393 renal; 87.6% with SF-268 CNS; 67.3% with SF-295 CNS; 86.5% in the experiment on SF-539 CNS. In the experiment with UACC-257 melanoma, the growth is 81.5%.

Regarding `CCOC(=O)/C(=C\c1ccccc1Cl)P(=O)(OCC)OCC`, the growth in the experiment with NCI-H23 lung was 46.6%; in the experiment on NCI-H226 lung, 66.4%; in the experiment on NCI-H322M lung, 75.4%; in the experiment with HOP-62 NSCLC it was 118%; in the experiment on NCI-H460 lung, 61.9%; with HOP-92 NSCLC, 60%. Besides, the growth was 34% with NCI-H522 lung; 64.9% in the experiment with A549/ATCC NSCLC; 75.8% in the experiment on 786-0 renal; 52.9% with COLO 205 colon; 36% in the experiment on DU-145 prostate; 28.6% with K-562 leukemia. Moreover, the growth with MALME-3M melanoma was 71.2%; with MDA-MB-231 breast, 71%; with RXF 393 renal it was 42.8%; in the experiment with SF-268 CNS, 63.2%; in the experiment with SF-295 CNS, 96.7%; with SF-539 CNS, 48.2%. Moreover, in the experiment with UACC-257 melanoma, the growth was 61.9%.
